Only some compounds are listed: those with a hit (about 1.6% of all), similar ones and a draw of the others.
KCNQ2 pot: potentiators of rat KCNQ2 potassium channel. CHO-K1 KCNQ2, FluxOR thallium flux fluorescence; hits give high values. O88943. B-score at 10 µM. AID 2239. 0.54% of 310,000 active;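 active means fluorescence ratio B-score at least 3 SD of library B-scores, with initial fluorescence B-score within 3 of them, cut at about 5.3 in these data; same plate scores as AID 2156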;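 further: B-score of peak minus minimum over baseline fluorescence ratio after K+ and Tl+ stimulus; positive B-score means potentiation of KCNQ2 with more thallium influx and brighter signal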
Target sequence (O88943 whole entry, looked up): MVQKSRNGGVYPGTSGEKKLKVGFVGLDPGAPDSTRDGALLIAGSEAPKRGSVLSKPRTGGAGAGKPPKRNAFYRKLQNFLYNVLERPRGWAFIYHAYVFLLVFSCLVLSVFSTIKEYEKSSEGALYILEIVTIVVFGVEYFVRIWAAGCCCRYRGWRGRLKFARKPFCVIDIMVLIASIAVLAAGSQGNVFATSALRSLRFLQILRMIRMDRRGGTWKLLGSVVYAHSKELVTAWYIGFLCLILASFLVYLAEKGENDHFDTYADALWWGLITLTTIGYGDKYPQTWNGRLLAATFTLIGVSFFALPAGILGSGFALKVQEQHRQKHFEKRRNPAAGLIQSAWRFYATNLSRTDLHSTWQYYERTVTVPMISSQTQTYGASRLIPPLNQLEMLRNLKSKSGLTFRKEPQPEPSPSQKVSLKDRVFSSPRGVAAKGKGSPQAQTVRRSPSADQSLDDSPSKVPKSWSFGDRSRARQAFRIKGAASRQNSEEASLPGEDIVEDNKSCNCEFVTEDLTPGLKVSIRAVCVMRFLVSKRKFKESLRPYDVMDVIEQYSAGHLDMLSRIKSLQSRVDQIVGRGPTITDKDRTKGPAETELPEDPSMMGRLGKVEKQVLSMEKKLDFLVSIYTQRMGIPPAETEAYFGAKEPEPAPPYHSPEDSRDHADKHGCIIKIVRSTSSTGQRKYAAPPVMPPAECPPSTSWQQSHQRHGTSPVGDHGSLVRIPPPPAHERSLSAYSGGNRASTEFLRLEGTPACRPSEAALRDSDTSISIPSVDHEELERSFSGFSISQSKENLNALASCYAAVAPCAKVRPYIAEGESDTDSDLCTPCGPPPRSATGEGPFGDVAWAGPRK
KCNQ2 block: inhibitors of rat KCNQ2 potassium channel. 1.1% of 310,000 active. CHO-K1 KCNQ2, FluxOR thallium flux, 20 min; hits give low values. O88943. B-score at 10 µM. AID 2156;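 active means fluorescence ratio B-score at most minus 3 library SDs, with starting brightness B-score within 2 library SDs, cut at about -5.5 in these data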
A number is an active result; i = inactive; nt = no result shown.

SMILES	KCNQ2 pot	KCNQ2 block
Clc1ccc(/C=N/Nc2nnc(-c3ncc[nH]3)c3ccccc23)cc1	i	-5.7
Cc1ccccc1/C(N)=N/OC(=O)N1c2ccccc2Sc2ccccc21	i	-5.84
CCC(CO)Nc1ccc(-c2n[nH]c(=O)c3ccccc23)cc1[N+](=O)[O-] (centres undefined)	nt	i
CC1(C)CC(=O)C(=Cc2cn(CCC#N)nc2-c2ccc(Cl)cc2)C(=O)C1	i	i
CCn1c(-c2cc(-c3ccc(C)cc3)nc3ccccc23)n[nH]c1=S	nt	i
CCOc1ccc2nc(/N=C/c3c(C)[nH]n(-c4ccc(C)cc4)c3=O)sc2c1	17	i
O=C(CN1C(=O)NC2(CCCC2)C1=O)Nc1nc2ccc(F)cc2s1	i	i
Cc1cc(C)c(C(=O)NC2CCCc3c2cnn3-c2cccc(C)c2C)o1 (centres undefined)	i	-6.6
Cc1ccc(C(=O)C(C)OC(=O)Cn2cnc3c2c(=O)n(C)c(=O)n3C)cc1 (centres undefined)	i	i
CC1CN(Cc2ccccc2)C(C)CC1O (centres undefined)	nt	i
COc1cc(-c2nc(C(=O)NCC3CCCO3)cc3c2[nH]c2ccccc23)cc(OC)c1OC (centres undefined)	i	-6.7
Cc1nc2ccccc2c(=O)n1NC(=O)c1ccc(Cl)cc1	i	i
Oc1ccc(-c2nc(-c3ccc(O)c(O)c3)cs2)cc1	i	-5.6
CSc1ccc(S(=O)(=O)NCc2ccccc2C)cc1	i	-6.1
CC1CCN(C(=O)CN(Cc2ccc(F)cc2)S(C)(=O)=O)CC1	nt	i
CCC(C)NC(=O)CC(NS(=O)(=O)c1ccc(NC(C)=O)cc1)C(C)C (centres undefined)	nt	i
O=C(C[n+]1cc(Br)cc(Br)c1)c1ccc(Cl)cc1	nt	i
C#CCOCCOCCOCCNc1nc(N2CCN(C(=O)C([C@@H](C)CC)n3cc(C(N)COC(=O)C(F)(F)F)nn3)CC2)nc(N2CCN(C(=O)[C@H](CCC(=O)O)n3cc(C(N)CC(C)C)nn3)CC2)n1 (some centres undefined)	i	i
COc1ccc(-n2ncc3c(N4CCN(Cc5ccccc5)CC4)ncnc32)cc1	nt	i
O=C(NC1CCN(Cc2ccccc2)CC1)c1ccccc1Cl	i	i
CC1CN(c2nc3ccccc3nc2C(C#N)C(=O)OC2CCCCC2)CC(C)O1 (centres undefined)	i	-5.9
O=C(COc1ccc2c3c(c(=O)oc2c1)CCC3)NC(Cc1ccc(Cl)cc1)C(=O)O (centres undefined)	i	i
CCOC(=O)c1ccccc1NC(=O)C1CCN(c2ncnc3sc(C)c(C)c23)CC1	i	-6
CC(NC(=O)CN(c1ccc(Cl)cc1)S(C)(=O)=O)c1ccccc1 (centres undefined)	i	i
COc1cc2c(cc1OC)C(C)N(C(=O)c1cccs1)CC2 (centres undefined)	nt	i
SMILES	KCNQ2 pot	KCNQ2 block
Cc1ccc(NC(=O)C(=O)NNC(=O)c2ccccc2C)cc1Cl	12	i
Cc1ccc(-c2c(C(=O)NCc3ccc(F)cc3)oc(=O)c3ccccc23)cc1	9.22	i
Cc1ccc2[nH]c(C(=O)N3CCN(C(c4ccccc4)c4ccccc4)CC3)cc2c1	i	-5.8
COc1ccccc1N(Cc1ccccc1)S(=O)(=O)c1cccc(C(=O)Nc2ccc(C)cn2)c1	i	-7.1
COCCNc1c2c(nc3c(-c4ccccc4)c(C)nn13)CCCC2	nt	i
COc1cc(CNc2ncc(-c3ccc(Cl)cc3)n2C)cc(OC)c1OC	nt	i
O=C(NCc1ccccc1)C(c1ccc(F)cc1)N(C(=O)c1csnn1)C1CC1 (centres undefined)	i	i
Cc1sc2nc(-c3ccncc3)[nH]c(=O)c2c1-c1ccccc1	i	i
CN(C)C(=O)c1c2c(nc3ccccc13)CCCC2	i	i
COc1ccc(Br)cc1C(=O)Nc1ccccc1N1CCCC1	nt	i
Cc1cc(C)c2c(N)c(C(=O)N3CCc4ccccc4C3)sc2n1	i	-7.7
COc1ccc(C(=O)NCCS(=O)(=O)NCc2ccccc2OC)cc1	nt	i
CCn1c(COc2ccc(OC)cc2)nc2ccccc21	nt	i
O=C1N=C(C=c2ccc(=Cc3[nH]c(=O)[nH]c3O)cc2)C(=O)N1	nt	i
COC(=O)C1C(O)=C(C=Nc2cccc3ccccc23)C(=O)CC1(C)C (centres undefined)	i	-6
COc1ccc(C(=O)NC2CC(C)(C)Cc3c2cnn3-c2ccccc2C)c(OC)c1OC (centres undefined)	nt	i
Cc1ccc(S(=O)(=O)N2CC=C(C(=O)NCc3ccc(F)cc3)CC2)cc1	i	i
O=C(CC(c1ccccc1)c1ccccc1)NCC1CCCO1 (centres undefined)	nt	i
C[C@H]1[C@H](C)CC[C@]2(C)CC[C@]3(C)C(=CC[C@@H]4[C@@]5(C)CC[C@@H](O)[C@](C)(C(=O)O)[C@@H]5CC[C@]43C)[C@H]12	i	-9.2
O=C(NCC1CCCO1)c1cccc(NS(=O)(=O)c2ccc(Br)cc2)c1 (centres undefined)	i	i
CC(C)CNC(=O)CSc1nnc(-c2ccc(Cl)cc2)n1N	nt	i
Cc1cccc(CSc2nc3nc(C)cc(C)n3n2)c1	i	i
COc1ccc(S(=O)(=O)N2CCC(C(=O)Nc3ccc(S(=O)(=O)N4CCCC4)cc3)CC2)cc1OC	nt	i
CC(=O)Nc1ccc(NS(=O)(=O)c2c(Cl)cccc2Cl)cc1	nt	i
COc1ccccc1C(=O)NNC(=S)NC(=O)c1sc2ccccc2c1Cl	16	i
SMILES	KCNQ2 pot	KCNQ2 block
COc1cc(C(=O)NC(=S)Nc2ccccc2N2CCCC2)cc(OC)c1OC	nt	i
O=C(Nc1cccc(C(=O)N2CCCc3ccccc32)c1)c1ccccc1	i	i
CC[C@@H]1CC=C[C@H]2[C@H]1C(=O)N(Cc1ccccc1)[C@H]2c1ccoc1	i	-6.2
CCSC1=C(C#N)C(c2cccs2)C(C(=O)OC)=C(C)N1 (centres undefined)	i	i
Cc1cc(C(=O)CSc2nc3ccccc3[nH]2)c(C)n1CC1CCCO1 (centres undefined)	i	-5.6
CC(C)(C)C(=O)Nc1c2c(nn1-c1ccccc1)CSC2	i	-8.16
CSCCC(NC(=O)c1ccccc1Cl)C(=O)N(C)CC(=O)Nc1ccc(N2CCOCC2)cc1 (centres undefined)	nt	i
CCOC(=O)C1(CCCc2ccccc2)CCN(C(=O)CN2C(=O)CSC2=O)CC1	nt	i
O=C(O)Cc1ccc(O)c(O)c1	nt	i
COc1ccc(S(=O)(=O)N2CCCC(N(C)CCc3ccccc3)C2)cc1OC (centres undefined)	i	i
O=C(Nn1c(SCc2ccccc2F)nc2ccsc2c1=O)c1ccccc1	i	-6.4
CCCc1nc(SCC(=O)N2CCN(c3ccccc3)CC2)c2c(=O)n(C)c(=O)n(C)c2n1	i	i
COc1ccc(NC(=O)c2cc3ccc4c5ccccc5[nH]c4c3cc2O)cc1	i	i
O=C(C1=C[C@@H](c2ccccc2)C[C@@H](OCc2ccc(CO)cc2)O1)N1CCN(Cc2ccc3c(c2)OCO3)CC1	i	-5.8
COc1ccc(NC(=O)c2cc3c(Cl)nc4ccccc4c3s2)c(OC)c1	i	i
Cc1ccc(S(=O)(=O)Oc2ccccc2/C=N/NC(N)=S)cc1	i	i
O=C(Nc1ccccc1)c1ccc2nc(-c3ccco3)c(-c3ccco3)nc2c1	i	-6.5
Cc1c(Cc2ccccc2)c(=O)oc2c(C)c(OC(C)C(=O)N[C@@H](Cc3ccccc3)C(=O)O)ccc12 (some centres undefined)	i	-7.7
CCN(CC)C(=O)Cn1c(=O)oc2ccccc21	nt	i

From PubChem BioAssay
